What all share (experiment): log2 fold change, soluble protein after heating vs DMSO (PISA); higher = thermal stabilisation; K562 cells, 10 uM, 30 min; active = over 0.2 and 3.5 SD of the protein, either way, in both replicates (recomputed)
Compound in assay [1]: COC1=CC=C(C=C1)CN2C=CC3=C2C=C(C=C3)C(=O)NO
A digest of the protocol: (§1)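 Aliquots of K562 cells (2×10^6 cells/mL) treated with 10 μM compound for 30 min were heated for 3 min over 48°C-58°C. After pooling and extraction in PBS with 0.5% NP-40 at 4°C, soluble protein from a 21,000xg, 90 min spin was quantified by TMTpro 16plex LC-MS/MS with channel sums equalised. Thermal stability is expressed against control samples, from duplicates, as a log2 fold change.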

Compound in a further assay: CON(C)C(=O)N1N=C(c2cc(F)ccc2F)S[C@@]1(CCCN)c1ccccc1 [filanesib]
A digest of the protocol:
as §1

Compound in the next assay: CO[C@H]1C[C@@H]2CC[C@@H](C)[C@@](O)(O2)C(=O)C(=O)N2CCCC[C@H]2C(=O)O[C@H]([C@H](C)C[C@@H]2CC[C@H](n3cnnn3)[C@H](OC)C2)CC(=O)[C@H](C)/C=C(\C)[C@@H](O)[C@@H](OC)C(=O)[C@H](C)C[C@H](C)/C=C/C=C/C=C/1C [zotarolimus]
In outline: as §1

Compound in the next assay: COc1cc(C(=O)O)ccc1NC(=O)[C@@H]1N[C@@H](CC(C)(C)C)[C@](C#N)(c2ccc(Cl)cc2F)[C@H]1c1cccc(Cl)c1F [idasanutlin]
In outline:
as §1

Compound in a further assay: COc1cc(Nc2ncc3c(n2)-c2ccc(Cl)cc2C(c2c(F)cccc2OC)=NC3)ccc1C(=O)O [alisertib]
A digest of the protocol:
as §1

Compound in assay [2]: COc1cc2nc(-c3cc(F)ccc3O)nc(N[C@@H]3CNC[C@H]3C(C)(C)O)c2cc1OC
In outline: as §1

Compound in the next assay: COc1cc2ncnc(Nc3ccc(F)c(Cl)c3)c2cc1OCCCN1CCOCC1 [gefitinib]
A digest of the protocol: as §1

Compound in assay [3]: COc1cccc2cc(-c3nc([C@H]4CC[C@H](C(=O)O)CC4)n4ncnc(N)c34)[nH]c12
A digest of the protocol:
as §1

Compound in a further assay: CS(=O)(=O)CCNCc1ccc(-c2ccc3ncnc(Nc4ccc(OCc5cccc(F)c5)c(Cl)c4)c3c2)o1 [lapatinib]
A digest of the protocol: as §1

Compound in another assay: CS(=O)(=O)N1CCN(Cc2cc3nc(-c4cccc5[nH]ncc45)nc(N4CCOCC4)c3s2)CC1 [pictilisib]
A digest of the protocol: as §1

Of roughly 7,900 targets only a part is listed; those with a hit were picked by preference. About 0.6% of all pairs of compound and target were hits. A number with no mark means an inactive call.

Sequence of UniProt Q13523 (Q13523 whole entry, looked up): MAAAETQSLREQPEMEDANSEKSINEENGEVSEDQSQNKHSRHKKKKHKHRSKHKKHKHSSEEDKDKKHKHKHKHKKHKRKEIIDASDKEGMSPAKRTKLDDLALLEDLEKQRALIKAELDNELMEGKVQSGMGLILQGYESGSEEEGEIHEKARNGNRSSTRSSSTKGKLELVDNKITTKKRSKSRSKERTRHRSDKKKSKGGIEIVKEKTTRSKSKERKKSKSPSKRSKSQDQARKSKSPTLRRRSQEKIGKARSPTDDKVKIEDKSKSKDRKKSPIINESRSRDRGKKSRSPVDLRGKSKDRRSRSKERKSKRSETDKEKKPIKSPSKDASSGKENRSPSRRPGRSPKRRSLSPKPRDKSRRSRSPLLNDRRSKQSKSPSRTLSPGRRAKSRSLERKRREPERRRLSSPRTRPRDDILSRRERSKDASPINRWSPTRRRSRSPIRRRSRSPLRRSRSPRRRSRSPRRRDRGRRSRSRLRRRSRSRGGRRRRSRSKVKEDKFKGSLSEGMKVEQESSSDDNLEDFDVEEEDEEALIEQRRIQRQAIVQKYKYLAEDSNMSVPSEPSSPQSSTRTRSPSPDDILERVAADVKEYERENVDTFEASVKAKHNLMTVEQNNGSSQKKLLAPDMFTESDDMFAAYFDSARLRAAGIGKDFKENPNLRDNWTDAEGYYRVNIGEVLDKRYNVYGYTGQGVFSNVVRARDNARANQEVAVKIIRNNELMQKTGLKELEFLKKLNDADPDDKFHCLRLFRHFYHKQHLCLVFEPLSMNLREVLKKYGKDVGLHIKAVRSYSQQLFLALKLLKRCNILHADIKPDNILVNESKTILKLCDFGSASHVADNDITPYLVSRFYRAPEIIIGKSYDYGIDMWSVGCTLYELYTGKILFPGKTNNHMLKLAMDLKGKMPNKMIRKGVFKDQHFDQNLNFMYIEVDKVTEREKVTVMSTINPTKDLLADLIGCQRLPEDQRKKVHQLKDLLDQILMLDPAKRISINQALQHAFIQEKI
Sequence of UniProt Q8N5Y8 (Q8N5Y8 whole entry, looked up): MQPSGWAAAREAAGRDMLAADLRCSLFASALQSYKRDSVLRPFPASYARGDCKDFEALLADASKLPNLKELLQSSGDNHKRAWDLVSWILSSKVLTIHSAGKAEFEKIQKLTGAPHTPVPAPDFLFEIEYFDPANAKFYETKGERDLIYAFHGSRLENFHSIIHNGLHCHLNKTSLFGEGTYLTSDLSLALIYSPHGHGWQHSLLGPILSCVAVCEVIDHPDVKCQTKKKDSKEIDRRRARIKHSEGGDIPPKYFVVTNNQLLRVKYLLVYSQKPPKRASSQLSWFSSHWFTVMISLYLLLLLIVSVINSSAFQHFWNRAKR
Sequence of UniProt Q9P2B2 (Q9P2B2 whole entry, looked up): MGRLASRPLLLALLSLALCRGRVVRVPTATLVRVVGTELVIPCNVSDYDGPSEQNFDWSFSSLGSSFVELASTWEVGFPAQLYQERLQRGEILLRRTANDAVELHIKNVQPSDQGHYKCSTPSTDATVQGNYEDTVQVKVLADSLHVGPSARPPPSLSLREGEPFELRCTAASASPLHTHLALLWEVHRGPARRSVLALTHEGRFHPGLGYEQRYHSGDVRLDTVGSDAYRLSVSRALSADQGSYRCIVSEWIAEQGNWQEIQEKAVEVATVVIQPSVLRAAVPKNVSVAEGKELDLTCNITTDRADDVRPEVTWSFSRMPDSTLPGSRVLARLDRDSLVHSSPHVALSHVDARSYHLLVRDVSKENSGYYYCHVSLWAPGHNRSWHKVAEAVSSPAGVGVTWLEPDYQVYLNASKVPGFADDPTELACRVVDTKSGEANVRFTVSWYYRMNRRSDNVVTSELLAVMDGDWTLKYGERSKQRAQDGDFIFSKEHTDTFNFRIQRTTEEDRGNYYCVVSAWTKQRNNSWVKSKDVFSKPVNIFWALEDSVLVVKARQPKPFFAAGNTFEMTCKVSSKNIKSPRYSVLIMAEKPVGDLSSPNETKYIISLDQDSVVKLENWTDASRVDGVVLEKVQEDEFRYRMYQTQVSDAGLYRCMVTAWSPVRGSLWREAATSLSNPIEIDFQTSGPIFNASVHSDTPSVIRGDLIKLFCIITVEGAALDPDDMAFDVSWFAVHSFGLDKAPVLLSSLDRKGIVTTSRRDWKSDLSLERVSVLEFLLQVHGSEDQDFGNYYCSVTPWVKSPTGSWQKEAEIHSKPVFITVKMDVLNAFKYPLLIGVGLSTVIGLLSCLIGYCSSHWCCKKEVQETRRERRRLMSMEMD
Sequence of UniProt P49643 (P49643 whole entry, looked up): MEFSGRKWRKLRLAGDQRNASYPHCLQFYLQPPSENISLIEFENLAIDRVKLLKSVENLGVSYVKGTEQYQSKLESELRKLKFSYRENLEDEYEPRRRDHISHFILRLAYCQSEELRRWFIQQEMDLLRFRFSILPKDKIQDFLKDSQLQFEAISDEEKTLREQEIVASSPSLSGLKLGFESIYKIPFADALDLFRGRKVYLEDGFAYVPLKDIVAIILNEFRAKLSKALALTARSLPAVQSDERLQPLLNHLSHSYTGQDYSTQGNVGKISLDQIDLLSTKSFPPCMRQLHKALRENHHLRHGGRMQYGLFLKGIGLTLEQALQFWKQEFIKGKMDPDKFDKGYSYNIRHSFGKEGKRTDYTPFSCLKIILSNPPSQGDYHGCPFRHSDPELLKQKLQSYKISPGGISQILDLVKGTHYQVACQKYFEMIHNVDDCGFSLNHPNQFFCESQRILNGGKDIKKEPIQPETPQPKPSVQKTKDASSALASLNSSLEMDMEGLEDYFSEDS
Sequence of UniProt Q13200 (Q13200 whole entry, looked up): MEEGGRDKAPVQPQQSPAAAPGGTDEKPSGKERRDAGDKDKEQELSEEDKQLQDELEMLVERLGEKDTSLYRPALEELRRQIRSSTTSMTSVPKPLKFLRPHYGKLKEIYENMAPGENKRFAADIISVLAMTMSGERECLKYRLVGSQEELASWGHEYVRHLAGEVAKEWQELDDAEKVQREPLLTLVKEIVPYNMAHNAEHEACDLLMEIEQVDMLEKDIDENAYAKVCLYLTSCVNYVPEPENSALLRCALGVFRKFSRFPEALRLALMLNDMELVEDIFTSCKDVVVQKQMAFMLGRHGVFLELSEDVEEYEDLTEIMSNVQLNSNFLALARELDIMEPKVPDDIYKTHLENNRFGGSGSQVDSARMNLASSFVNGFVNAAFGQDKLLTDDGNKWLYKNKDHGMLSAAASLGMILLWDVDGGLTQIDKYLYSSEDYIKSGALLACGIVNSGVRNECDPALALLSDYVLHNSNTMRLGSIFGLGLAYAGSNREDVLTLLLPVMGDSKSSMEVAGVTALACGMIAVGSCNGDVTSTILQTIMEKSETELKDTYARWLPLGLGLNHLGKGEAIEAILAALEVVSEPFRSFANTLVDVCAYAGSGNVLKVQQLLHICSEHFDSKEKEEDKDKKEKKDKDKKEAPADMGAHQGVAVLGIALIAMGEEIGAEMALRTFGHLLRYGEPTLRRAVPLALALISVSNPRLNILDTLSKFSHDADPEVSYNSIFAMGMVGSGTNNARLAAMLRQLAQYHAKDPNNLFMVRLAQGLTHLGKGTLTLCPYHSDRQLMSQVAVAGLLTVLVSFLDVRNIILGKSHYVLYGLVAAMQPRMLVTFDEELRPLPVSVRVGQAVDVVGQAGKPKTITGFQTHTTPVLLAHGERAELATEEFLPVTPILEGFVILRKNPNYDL
Sequence of UniProt P46019 (P46019 whole entry, looked up): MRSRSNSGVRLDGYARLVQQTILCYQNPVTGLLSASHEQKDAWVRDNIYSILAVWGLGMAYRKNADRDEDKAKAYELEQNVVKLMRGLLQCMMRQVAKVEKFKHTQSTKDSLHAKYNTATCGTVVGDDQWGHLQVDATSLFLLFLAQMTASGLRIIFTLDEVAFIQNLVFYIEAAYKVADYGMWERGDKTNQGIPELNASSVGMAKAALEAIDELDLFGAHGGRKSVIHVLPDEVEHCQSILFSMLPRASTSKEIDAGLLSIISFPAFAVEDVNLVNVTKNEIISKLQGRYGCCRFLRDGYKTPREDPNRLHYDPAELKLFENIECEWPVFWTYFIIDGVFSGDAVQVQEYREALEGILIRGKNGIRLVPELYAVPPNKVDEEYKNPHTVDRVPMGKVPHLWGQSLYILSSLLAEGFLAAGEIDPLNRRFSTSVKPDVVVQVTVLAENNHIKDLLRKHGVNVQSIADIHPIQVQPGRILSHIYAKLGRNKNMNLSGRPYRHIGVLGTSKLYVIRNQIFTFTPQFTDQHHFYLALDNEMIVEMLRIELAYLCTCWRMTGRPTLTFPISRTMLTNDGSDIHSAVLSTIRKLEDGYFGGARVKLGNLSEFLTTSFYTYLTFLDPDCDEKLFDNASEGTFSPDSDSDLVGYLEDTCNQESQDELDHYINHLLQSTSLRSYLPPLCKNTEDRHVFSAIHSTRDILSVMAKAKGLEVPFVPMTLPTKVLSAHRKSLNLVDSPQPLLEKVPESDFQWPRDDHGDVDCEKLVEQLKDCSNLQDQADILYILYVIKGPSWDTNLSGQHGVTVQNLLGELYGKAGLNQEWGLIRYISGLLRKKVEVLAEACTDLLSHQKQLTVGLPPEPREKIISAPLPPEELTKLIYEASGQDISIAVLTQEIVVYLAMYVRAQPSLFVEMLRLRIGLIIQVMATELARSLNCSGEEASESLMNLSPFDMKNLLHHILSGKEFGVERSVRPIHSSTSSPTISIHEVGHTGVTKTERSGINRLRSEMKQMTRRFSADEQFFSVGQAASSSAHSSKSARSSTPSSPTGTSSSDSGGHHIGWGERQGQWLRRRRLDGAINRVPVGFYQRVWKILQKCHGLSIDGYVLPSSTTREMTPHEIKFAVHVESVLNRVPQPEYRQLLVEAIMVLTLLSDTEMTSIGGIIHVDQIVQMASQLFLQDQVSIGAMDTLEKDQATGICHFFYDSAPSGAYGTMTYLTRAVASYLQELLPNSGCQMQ
Sequence of UniProt Q6EEV4 (Q6EEV4 whole entry, looked up): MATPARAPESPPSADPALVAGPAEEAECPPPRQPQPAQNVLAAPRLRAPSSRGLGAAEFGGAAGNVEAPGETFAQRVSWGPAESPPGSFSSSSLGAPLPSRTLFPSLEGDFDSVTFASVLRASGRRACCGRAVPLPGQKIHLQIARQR

Turning to PSMD2 (UniProt Q13200), the log2 fold change was -0.036 in assay [1]; 0.051 in the assay with filanesib; -0.015 in the assay with zotarolimus; 0.039 in the assay with idasanutlin; -0.089 with alisertib; -0.071 in assay [2]. In addition, the log2 fold change with gefitinib is -0.043; in assay [3], -0.053; with lapatinib it was 0.077; with pictilisib, -0.059.

Take PTGFRN (UniProt Q9P2B2): the log2 fold change in assay [1] is 0.006; in the assay with filanesib, 0.129; in the assay with zotarolimus, -0.021; with idasanutlin, 0.073; with alisertib, 0.01; in assay [2], 0.139. For the same target, the log2 fold change with gefitinib was 0.025; in [3], 0.124; with lapatinib, 0.036; in the assay with pictilisib, 0.122.

Take PSMD9 (UniProt O00233): the log2 fold change in assay [1] is -0.028; in the assay with filanesib it was -0.053; with zotarolimus, -0.021; in the assay with idasanutlin it was 0.005; with alisertib it was -0.074; in assay [2] it was 0.056. The log2 fold change with gefitinib is -0.013; in [3] it was -0.005; with lapatinib it was -0.021; with pictilisib it was -0.261 (active).

For POLR2M (UniProt Q6EEV4), the log2 fold change in [1] was -0.046; with filanesib it was 0.076; in the assay with zotarolimus it was 0.034; with idasanutlin, 0.046; with alisertib it was -0.144; in [2], -0.063. In addition, the log2 fold change with gefitinib was 0.076; in assay [3], -0.033; with lapatinib, -0.084.

In the case of PARP16 isoform 3 (UniProt Q8N5Y8), the log2 fold change in assay [1] was -0.029; with filanesib, -0.13; with zotarolimus, 0.039; with idasanutlin, -0.056; with alisertib it was -0.075; in assay [2], -0.097. The log2 fold change with gefitinib is 0.011; in assay [3] it was -0.03; with lapatinib, 0.071; with pictilisib, -0.008.

As for PRIM2 (UniProt P49643), the log2 fold change is 0.044 in assay [1]; -0.139 with filanesib; -0.132 with zotarolimus; 0.03 with idasanutlin; -0.042 in the assay with alisertib; 0.063 in [2]. For the same target, the log2 fold change was 0.069 in the assay with gefitinib, -0.033 in assay [3], -0.005 with lapatinib and 0.086 in the assay with pictilisib.

Consider PSMD11 (UniProt O00231), for which the log2 fold change in assay [1] is 0.018; in the assay with filanesib, -0.011; with zotarolimus, 0.028; in the assay with idasanutlin, 0.004; with alisertib, -0.058; in assay [2] it was -0.052. Moreover, the log2 fold change with gefitinib was -0.043; in assay [3] it was -0.071; in the assay with lapatinib it was 0.086; in the assay with pictilisib it was 0.003.

With PCGF2 (UniProt P35227), the log2 fold change is -0.039 in assay [1]; 0.055 with filanesib; 0.03 in the assay with zotarolimus; -0.008 with idasanutlin; 0.036 with alisertib; 0.11 in assay [2]. Moreover, the log2 fold change with gefitinib is 0.021; in assay [3], 0.018; with lapatinib it was -0.058; with pictilisib it was -0.02.

For PGM3 isoform 4 (UniProt O95394), the log2 fold change in assay [1] is 0.052; with filanesib, -0.135; with zotarolimus, 0.007; with idasanutlin, -0.079; with alisertib it was -0.007; in assay [2], 0. In addition, the log2 fold change was -0.028 with gefitinib, -0.01 in assay [3], -0.014 with lapatinib and -0.047 with pictilisib.

As to RAB11FIP1 (UniProt Q6WKZ4), the log2 fold change is -0.024 in assay [1]; 0.004 in the assay with filanesib; 0 with zotarolimus; -0.015 with idasanutlin; 0.368 with alisertib; -0.03 in assay [2]. The log2 fold change with gefitinib is -0.009; in assay [3], 0.007; with lapatinib it was 0.01; with pictilisib, -0.107.

With POLR2C (UniProt P19387), the log2 fold change in assay [1] is -0.04; with filanesib, 0.034; with zotarolimus, -0.012; with idasanutlin it was -0.074; with alisertib, 0.013; in assay [2], -0.022. The log2 fold change is -0.045 in the assay with gefitinib, 0.086 in [3] and 0.099 with lapatinib.

For PRKCB isoform 2 (UniProt P05771), the log2 fold change is -0.011 in [1]; -0.022 with filanesib; 0.046 in the assay with zotarolimus; -0.028 with idasanutlin; -0.051 with alisertib; 0.035 in assay [2]. The log2 fold change with gefitinib is 0.001; in assay [3] it was -0.036; in the assay with lapatinib, -0.008; with pictilisib it was 0.035.

Turning to PRPF4B (UniProt Q13523), the log2 fold change was -0.024 in assay [1]; 0.253 with filanesib; 0.187 with zotarolimus; 0.164 with idasanutlin; -0.047 with alisertib; -0.1 in assay [2]. For the same target, the log2 fold change is -0.023 in the assay with gefitinib, 0.003 in assay [3], 0.19 with lapatinib and 0.097 with pictilisib.

Regarding PHKA2 (UniProt P46019), the log2 fold change was -0.17 in assay [1]; -0.055 with filanesib; 0.022 in the assay with zotarolimus; -0.104 in the assay with idasanutlin; -0.067 with alisertib; 0.064 in [2]. Besides, the log2 fold change in the assay with gefitinib was -0.006; in assay [3], 0.025; in the assay with lapatinib, -0.037; in the assay with pictilisib, 0.078.

On to PSMD8 (UniProt K7ERW6), for which, in assay [1], the log2 fold change is -0.188.

For the target PRPF38B (UniProt Q5VTL8), the log2 fold change in assay [1] is -0.004; in the assay with filanesib it was 0.163; with zotarolimus it was 0.016; with idasanutlin, 0.039; in the assay with alisertib it was -0.09; in assay [2] it was 0.083. The log2 fold change with gefitinib is 0.002; in assay [3], 0.043; in the assay with lapatinib, 0.027; in the assay with pictilisib, 0.065.

The values above are taken from the supplement of paper PMC10849652.
